High-throughput results deposited in PubChem by Broad Institute.
aSyn 5UTR act: Activators via SNCA 5'UTR binding, MLPCN; alpha-synuclein 5'UTR reporter, activators screen; activity score, % (tested at 7.5 µM), hits read low; actives 7.1% (n = 300,000); AID 1814, 2009; in the data active = activity score below about -60%
Active calls of the source: *. The entries come from a sample that favours hits as a whole.

`COc1cc(CNCc2ccccn2)ccc1OCc1ccc(Cl)c(Cl)c1` gave aSyn 5UTR act -113.7*.
`CC(=O)N(C(C)=O)n1c(C)nc2sc3c(c2c1=O)CCCC3` gave aSyn 5UTR act 51.2.
Cc1ccc(-c2csc(NC(=O)c3ccc(F)cc3)c2C(=O)O)cc1 was read as aSyn 5UTR act -105.2*.
For CC(=O)Nc1nc(COc2ccc3ccccc3c2)cs1 the results were aSyn 5UTR act -148.0*.
COc1ccc(NC(=O)c2csc(Cc3ccccc3)n2)cc1 was read as aSyn 5UTR act -109.8*.
For COc1ccc(NC(=O)c2ccc(Br)o2)cc1 the results were aSyn 5UTR act -159.5*.
Screening O=C(c1cc(-c2ccc(Cl)c(Cl)c2)on1)N1CCCCCC1 returned aSyn 5UTR act -197.9*.
Screening CCOc1ccc(NCc2nnc(SCC(=O)Nc3cc(C)on3)n2-c2ccccc2OC)cc1 returned aSyn 5UTR act -101.0*.
Screening Cc1csc(NC(=O)c2ccc(COc3ccccc3)o2)n1 returned aSyn 5UTR act -136.3*.
Screening Cc1ccc2c(c1)COc1c3ccc(C(=O)N[C@@H](C)CO)cc3nn1-2 returned aSyn 5UTR act -154.1*.
For Cc1cc(C)cc(N=c2c([N+](=O)[O-])nn(-c3cccc(Cl)c3)n2O)c1 the results were aSyn 5UTR act -65.5*.
Cc1c(C(=O)O)cccc1-c1ccc(/C=N/Nc2ccc(Br)cc2)o1 was read as aSyn 5UTR act -144.6*.
Screening CNC(=O)c1sc(-c2ccccc2)nc1C returned aSyn 5UTR act -78.1*.
Screening CC(=O)Nc1ccc(S(=O)(=O)N2CCN=C2SCc2ccc(C)cc2)cc1 returned aSyn 5UTR act -72.0*.
Screening O=[N+]([O-])c1cccc(-c2nnc(-c3ccccc3F)o2)c1 returned aSyn 5UTR act -161.5*.
Screening Nc1ccc2nc(CCc3ccccc3)[nH]c2c1 returned aSyn 5UTR act -68.0*.
Screening Fc1ccccc1CSc1nnc(-c2cccnc2)o1 returned aSyn 5UTR act -68.8*.
Screening O=C(NNC(=O)C1CC2CCC1C2)c1sc2ccccc2c1Cl (stereo not drawn) returned aSyn 5UTR act -112.5*.
`Cc1ccc2nc(NC(=O)c3cccc(-c4cc5ccccc5oc4=O)c3)sc2c1` gave aSyn 5UTR act -87.9*.
`CC(=O)c1c(C)[nH]c(C(=O)OCc2ccccc2)c1C` gave aSyn 5UTR act -145.2*.
O=C(CCN1C(=O)S/C(=C\C=C\c2ccccc2)C1=O)Nc1ccc(O)cc1 was read as aSyn 5UTR act -203.7*.
`CCC(C)(C)NC(=O)/C=C/c1cnc2ccccc2n1` gave aSyn 5UTR act -121.6*.
`Cc1cc(C)nc(N/N=C/c2cccc(Cl)c2)n1` gave aSyn 5UTR act -93.4*.
Oc1c(CN2CCN(c3ccccc3)CC2)cc(Br)c2cccnc12 was read as aSyn 5UTR act 85.5.
`O=C(NCCOc1ccccc1)c1cc2ccccc2o1` gave aSyn 5UTR act -81.3*.
Screening c1ccc(Nc2nc(NCc3ccco3)c3ccccc3n2)cc1 returned aSyn 5UTR act -66.8*.
O=C(CSCc1cccc(Br)c1)N1CCOCC1 was read as aSyn 5UTR act -67.1*.
`CC(C)c1ccc(NC(=O)c2ccc(Br)o2)cc1` gave aSyn 5UTR act -148.5*.
CCOC(=O)C(=Cc1ccc(Br)cc1)C(=O)OCC was read as aSyn 5UTR act -121.4*.
`O=C(OCC(=O)c1cccc2ccccc12)c1ccc(CO)cc1` gave aSyn 5UTR act -98.2*.
`CCOC(=O)c1c(C)[nH]c(C(=O)OCC(=O)c2ccccc2)c1C` gave aSyn 5UTR act -99.0*.
For Cc1c(Cl)ccc2c(C(=O)NC(C)c3ccncc3)cc(-c3ccncc3)nc12 (stereo not drawn) the results were aSyn 5UTR act -67.3*.
COc1ccc(CN=C2NN=C(c3ccc(Cl)cc3)CS2)cc1 was read as aSyn 5UTR act -103.3*.
Screening CSc1cccc(NC(=O)c2sc3nc4n(c(=O)c3c2C)CCC4)c1 returned aSyn 5UTR act -130.8*.
O=C(/C=C/c1ccc(F)cc1)NC(=S)N1CCN(c2ccccn2)CC1 was read as aSyn 5UTR act -84.6*.
For O=C(Nc1ccc(NC(=O)C2CC2)cc1)c1cccs1 the results were aSyn 5UTR act -168.6*.
`CNC(=O)/C(C#N)=C/c1ccc(-c2ccc(OC)cc2[N+](=O)[O-])o1` gave aSyn 5UTR act -76.1*.
Screening CN(C)S(=O)(=O)c1cccc(NC(=O)c2cc3ccccc3o2)c1 returned aSyn 5UTR act -122.5*.
Screening C=CCOC(=O)/C(=C\c1ccccc1)NC(=O)c1ccc(C)cc1 returned aSyn 5UTR act -175.1*.
`Oc1ccc(-c2nnc(SCc3ccccc3)o2)cc1` gave aSyn 5UTR act -138.0*.
COc1cc(/C=C/c2nnc3c4ccccc4ncn23)cc(OC)c1OC was read as aSyn 5UTR act -80.3*.
O=C(Nc1ccccn1)c1onc2c1CCCC2 was read as aSyn 5UTR act 96.4.
Cc1nn2c(N)c(-c3ccccc3)cnc2c1-c1ccc(Cl)cc1 was read as aSyn 5UTR act -193.5*.
`CCN(CC)S(=O)(=O)c1ccc(-c2cn3cc(Cl)ccc3n2)cc1` gave aSyn 5UTR act -91.5*.
`O=C(NC(=S)Nc1ccccc1Br)c1ccc2c(c1)OCO2` gave aSyn 5UTR act -137.4*.
O=C(CSc1ncnc2c1cnn2-c1ccccc1)NC1CCCC1 was read as aSyn 5UTR act -64.2*.
Screening O=C(Nc1ccon1)c1ccc(OC2CCCC2)cc1 returned aSyn 5UTR act -102.1*.
For OCCc1ccc(-c2ccc(Cl)cc2)o1 the results were aSyn 5UTR act -65.1*.
Screening CCOc1ccc(-c2c(=O)n(OCc3nc4ccccc4[nH]3)c3ccccc3[n+]2[O-])cc1 returned aSyn 5UTR act -111.9*.
For O=C(Nc1ncc([N+](=O)[O-])s1)c1cccs1 the results were aSyn 5UTR act -106.1*.
Screening O=C(Nc1cccc2ccccc12)/C(Cl)=C/c1ccccc1 returned aSyn 5UTR act -80.9*.
Screening Cc1cc(=O)n2nc(-c3ccc(C(F)(F)F)cc3)sc2n1 returned aSyn 5UTR act -149.3*.
Clc1ccc(-c2csc(Nc3ccccc3)[n+]2Cc2ccco2)c(Cl)c1 was read as aSyn 5UTR act -269.0*.
Screening Cc1sc2c(c1C)C(=O)NC(c1ccccc1F)N2 (stereo not drawn) returned aSyn 5UTR act -114.7*.
`Cc1ccc(-c2ccc(SCC(=O)N3CCN(c4ccccc4)CC3)nn2)cc1` gave aSyn 5UTR act -90.6*.
`Cc1ccsc1/C=N/NC(=O)C(=O)NCC(C)C` gave aSyn 5UTR act -76.5*.
Screening COCOc1ccc(-c2cc(=O)c3c(O)cc(OCOC)cc3o2)cc1 returned aSyn 5UTR act -127.4*.
Screening Cc1ccc(CNc2ccc(Cl)cc2[N+](=O)[O-])cc1 returned aSyn 5UTR act -76.1*.
Nc1c(-c2cccs2)cnc2c(-c3ccc(F)cc3)cnn12 was read as aSyn 5UTR act -164.6*.
`Nc1ccccc1C(=O)Nc1cccc2ccccc12` gave aSyn 5UTR act -204.4*.
For Cn1c(C(=O)NC2CCCCC2)cc2sccc21 the results were aSyn 5UTR act -147.4*.
Screening Cc1cc2nc(-c3ccc(SCC(=O)Nc4ccc(S(=O)(=O)NC5CC5)cc4)nc3)[nH]c2cc1C returned aSyn 5UTR act -115.7*.
For CC(=O)N(C)c1ccc(NC(=O)Nc2ccc(Cl)cc2)cc1 the results were aSyn 5UTR act -134.9*.
Screening O=C(/C=C/c1c[nH]c2ccccc12)c1ccccc1 returned aSyn 5UTR act -330.2*.
Clc1ccc(/C=N/Nc2nc(Cl)nc3ccccc23)cc1 was read as aSyn 5UTR act -172.2*.
